# Measurements taken from PubChem BioAssay (NCATS).
# Active and inactive are the calls of the source. Calls follow the shape of the dose curve; as a rule, active = well fitted curve in the direction sought with a large enough effect; inconclusive = small, poorly fitted or top-dose-only effect, or another doubt; inactive = no such curve, though single readings can be large or run the other way.
# Target: Alpha-galactosidase (Coffea arabica) (UniProt Q42656)
# Experiment: Counterscreen for Glucocerebrosidase Inhibitors: qHTS Assay for Coffee Bean alpha-Galactosidase at pH 4.5 (AID 957)
# Settings: purified coffee bean alpha-galactosidase, fluorogenic substrate; series mostly up to 76.9 µM
# Summary of the method: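 Fluorogenic read-out: 4-methylumbelliferone at Ex 365/Em 440 nm after NaOH/glycine stop (pH 10). Enzyme 2 nM, 4-MU-alpha-galactoside 80 uM, citrate buffer pH 4.5, 20 min RT; normalized to no-enzyme and enzyme controls.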
# Chain of Alpha-galactosidase (Coffea arabica) (Q42656 whole entry, looked up): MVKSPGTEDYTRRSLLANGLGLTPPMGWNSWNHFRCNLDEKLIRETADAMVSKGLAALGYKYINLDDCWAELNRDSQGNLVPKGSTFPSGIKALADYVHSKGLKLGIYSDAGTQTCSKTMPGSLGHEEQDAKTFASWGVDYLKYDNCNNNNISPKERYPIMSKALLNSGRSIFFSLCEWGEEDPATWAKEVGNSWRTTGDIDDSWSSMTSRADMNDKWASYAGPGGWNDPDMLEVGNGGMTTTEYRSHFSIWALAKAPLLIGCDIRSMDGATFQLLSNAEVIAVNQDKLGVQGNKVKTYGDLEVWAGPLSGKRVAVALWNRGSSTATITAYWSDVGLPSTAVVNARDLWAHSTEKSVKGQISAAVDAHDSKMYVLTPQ
row,Compound,outcome
1,CC(=O)c1ccc(S(=O)(=O)NC(=O)NC2CCCCC2)cc1,inactive
2,C[N+](C)(C)CCOC(N)=O,inactive
3,Nc1cc(=O)[nH]c(N)n1,inactive
4,CN1CCC[C@@H]1c1cccnc1,inactive
5,CC(C)NNC(=O)c1ccncc1,inactive
6,O=c1[nH]cnc2[nH]ncc12,inactive
7,CNCCC=C1c2ccccc2CCc2ccccc21,inactive
8,CCOC(=O)c1cnc2c(cnn2CC)c1NN=C(C)C,inactive
9,CN(C)C(=O)Oc1ccc[n+](C)c1,inactive
10,NCCCNCCSP(=O)(O)O,inactive
11,CC(=O)N1CCN(c2ccc(OC[C@H]3CO[C@](Cn4ccnc4)(c4ccc(Cl)cc4Cl)O3)cc2)CC1,inactive
12,Cc1cnc(NC(=O)C2=C(O)c3ccccc3S(=O)(=O)N2C)s1,inactive
13,CN1CCN(CCC=C2c3ccccc3Sc3ccc(S(=O)(=O)N(C)C)cc32)CC1,inactive
14,Cc1nc2ccccn2c(=O)c1CCN1CCC(C(=O)c2ccc(F)cc2)CC1,inactive
15,CCN(CC)C(=O)c1ccc(O)c(OC)c1,inactive
16,FC(F)(F)c1ccccc1-n1ccnc1,inactive
17,N[C@@H](COP(=O)(O)O)C(=O)O,inactive
18,CCN1CCC[C@H]1CNC(=O)c1cc(S(N)(=O)=O)ccc1OC,inactive
19,CC(C)C(=O)c1c(C(C)C)nn2ccccc12,inactive
20,NC(N)=Nc1nc(CSCC/C(N)=N/S(N)(=O)=O)cs1,inactive
21,Cc1scc2c1N(C(=O)CN1CCN(C)CC1)c1ccccc1NC2=O,inactive
22,COc1cc(NS(C)(=O)=O)ccc1Nc1c2ccccc2nc2ccccc12,inactive
23,CC(=O)OCC(=O)[C@@]1(O)CC[C@H]2[C@@H]3CCC4=CC(=O)CC[C@]4(C)[C@H]3C(=O)C[C@@]21C,inactive
24,NC(=O)N1c2ccccc2C=Cc2ccccc21,inactive
25,O=c1c(-c2ccc(O)cc2)coc2cc(O)cc(O)c12,inactive
26,Cc1ccc(Cl)c(Nc2ccccc2C(=O)O)c1Cl,inactive
27,CC(C)Cc1ccc(C(C)C(=O)O)cc1 (centres undefined),inactive
28,O=C(O)CCCCCCCC(=O)O,inactive
29,CNC[C@H](O)c1cccc(O)c1,inactive
